Values joined by “and” are separate entries in the source; they are usually repeats but may differ in a detail not shown here. Equal values may be shown once. Results filed as inconclusive are left out. Active and inactive are the calls of the source. The calls were made as follows: active = hit-call score of the fitted dose curve at least 0.9, where 1 is the maximum; inconclusive = response in the unintended direction; inactive = score below 0.9.

Cellular tumor antigen p53 (Homo sapiens), sequence (P04637 whole entry, looked up): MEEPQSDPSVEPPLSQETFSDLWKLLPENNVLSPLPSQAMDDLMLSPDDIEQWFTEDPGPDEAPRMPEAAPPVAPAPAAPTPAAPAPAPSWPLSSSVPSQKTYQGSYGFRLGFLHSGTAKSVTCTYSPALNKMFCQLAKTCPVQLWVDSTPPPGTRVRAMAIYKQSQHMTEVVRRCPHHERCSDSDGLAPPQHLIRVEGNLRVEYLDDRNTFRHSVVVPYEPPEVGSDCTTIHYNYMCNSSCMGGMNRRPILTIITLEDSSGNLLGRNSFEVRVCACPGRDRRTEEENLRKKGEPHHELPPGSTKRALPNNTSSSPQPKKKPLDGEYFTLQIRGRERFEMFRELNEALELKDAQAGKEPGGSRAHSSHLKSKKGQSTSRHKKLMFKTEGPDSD

System in the first assay: not listed separately
In words: TOX21_p53_BLA_p5_viability: Viability Assessment in the Tox21 HCT-116 p53 Agonism Beta-lactamase Assay, Phase 5 (AID 2283600). The method in brief:
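Decreased CellTiter-Glo luminescence denotes lost viability. Exposure: 16 h at 37C, 5% CO2, with compounds from DMSO stocks diluted 217-fold in wells of 4000 cells.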
On to `CC(=O)CCC=C(C)CCC=C(C)C`, for which the outcome was inactive. Still for that read-out and setting: the value for `CC(C)(C)C1CCC(O)CC1` (stereo not drawn) was “inactive”; that for `CC(C)=CCCC(C)=CC(=O)O` was “inactive”. With `O=C(c1ccc(OCCN2CCCCC2)cc1)c1c(-c2ccc(O)cc2)sc2cc(O)ccc12`, the AC50 (as a rule, the concentration at which the activity in the assay is half-maximal) is 77.6 µM (active) and 87.9 µM (active) and 41.9 µM (active). For `CCCCCCCC(=O)N(C)C`, the result was inactive.

In the case of `CCc1cccc(O)c1`, the result was inactive. Same read-out and setting: the value for `COC(=O)c1cccc(C(=O)OC)c1` was “inactive”; that for `O=C(OCc1ccccc1)c1ccccc1O` was “inactive”.

For `Cc1ccncc1`, the outcome was inactive. Same read-out and setting: the value for `CCOC(=O)C=Cc1ccccc1` was “inactive”; that for `CC(O)COCC(C)O` (stereo not drawn) was “inactive”.

`[O-]/[N+](=N\O)c1ccccc1`: the compound was classed as inactive. Same read-out and setting: the value for `CCCCCC(=O)O[C@]1(C(C)=O)CC[C@H]2[C@@H]3CCC4=CC(=O)CC[C@]4(C)[C@H]3CC[C@@]21C` was “inactive”. Still for that read-out and setting: the value for `O=[N+]([O-])c1cc(N(CCO)CCO)ccc1NCCO` was “inactive”; that for `CC(C)OB(OC(C)C)OC(C)C` was “inactive”; that for `CCCCC(CC)COC(=O)COc1ccc(Cl)cc1C` (stereo not drawn) was “inactive”. On the same count and under the same terms, next, `CC(C)(O)C(=O)c1ccc(OCCO)cc1`: “inactive”; `O=S(=O)(O)c1cc(S(=O)(=O)O)c2c(N=Nc3ccccc3)c(O)ccc2c1`: “inactive”; `CC(=O)CC(C)(C)C1CCCCC1`: “inactive”. In the case of `COC(=O)C(C)Oc1ccc(Oc2ncc(C(F)(F)F)cc2Cl)cc1` (stereo not drawn), the compound was called inactive. Consider `COc1ccccc1NC(=O)CC(C)=O`, for which the outcome was inactive. Still for that read-out and setting: next, `COC(=O)c1ccc(C(=O)OC)cc1`: “inactive”; `CC(C)CCCC(C)(C)O`: “inactive”; `Cc1cc(O)c2c(c1)C(=O)c1cc(O)cc(O)c1C2=O`: “inactive”. Still for that read-out and setting: next, `CCCCCCOc1ccc(O)cc1`: “inactive”.

A further assay addresses Cellular tumor antigen p53 (Homo sapiens) (UniProt P04637). In words: TOX21_p53_BLA_p4_ratio: Tox21 HCT-116 p53 Agonism Beta-lactamase Assay, Ratio, Phase 4 (AID 2283601). The procedure, abridged: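 Signal is the blue/green (460nm/530nm) ratio of cleaved versus uncleaved CCF4-AM substrate, read after 2 h substrate loading. Cells were HCT116 carrying the p53-responsive beta-lactamase reporter, dosed 16 h at 37C, 5% CO2; CellTiter-Glo measured in parallel.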
As for `CC(=O)CCC=C(C)CCC=C(C)C`, the outcome was inactive. Still for that read-out and setting: the value for `CC(=O)c1cccnc1` was “inactive”.

`CC(C)(C)C1CCC(O)CC1` (stereo not drawn): the result was inactive.

As for `CC(C)=CCCC(C)=CC(=O)O`, the result was inactive.

As for `O=C(c1ccc(OCCN2CCCCC2)cc1)c1c(-c2ccc(O)cc2)sc2cc(O)ccc12`, the AC50 was 69.6 µM (active) and 69.3 µM (active) and 36.5 µM (active).

Consider `CCCCCCCC(=O)N(C)C`, for which the outcome was inactive.

As for `C#C[C@]1(O)CC[C@H]2[C@@H]3CCc4cc(O)ccc4[C@H]3CC[C@@]21C`, the AC50 was 6.65 µM (active) and 13.5 µM (active) and 8.18 µM (active). For `CCc1cccc(O)c1`, the outcome was inactive. On the same count and under the same terms, the value for `COC(=O)c1cccc(C(=O)OC)c1` was “inactive”.

As to `O=C(OCc1ccccc1)c1ccccc1O`, the outcome was inactive. On the same count and under the same terms, next, `Cc1ccncc1`: “inactive”. On the same count and under the same terms, next, `CC(O)COCC(C)O` (stereo not drawn): “inactive”; `CC(O)CNCC(C)O` (stereo not drawn): “inactive”; `[O-]/[N+](=N\O)c1ccccc1`: “inactive”. On the same count and under the same terms, next, `CC(=O)CC(=O)N(C)C`: “inactive”; `CCCc1ccc(N)cc1`: “inactive”. For the compound `CCCCCC(=O)O[C@]1(C(C)=O)CC[C@H]2[C@@H]3CCC4=CC(=O)CC[C@]4(C)[C@H]3CC[C@@]21C`, the outcome was inactive. Still for that read-out and setting: next, `O=[N+]([O-])c1cc(N(CCO)CCO)ccc1NCCO`: “inactive”; `CCCCCc1cccc(=O)o1`: “inactive”; `O=S(=O)(O)c1cc(S(=O)(=O)O)c2c(N=Nc3ccccc3)c(O)ccc2c1`: “inactive”. Still for that read-out and setting: next, `CCCCCCCCOC(C)=O`: “inactive”; `CC(=O)CC(C)(C)C1CCCCC1`: “inactive”; `COc1ccccc1NC(=O)CC(C)=O`: “inactive”.

Turning to `CCCCOCCOCCOCCO`, the outcome was inactive. Same read-out and setting: the value for `COC(=O)c1ccc(C(=O)OC)cc1` was “inactive”. On the same count and under the same terms, the value for `Cc1cc(O)c2c(c1)C(=O)c1cc(O)cc(O)c1C2=O` was “inactive”. Take `CCCCCCOc1ccc(O)cc1`: the AC50 is 72.5 µM (active). As to `Nc1ccc(O)c(N)c1`, the outcome was inactive.

The values are drawn from PubChem BioAssay (EPA / NIEHS).
